Experimental data published in PubChem BioAssay AID504843 (Broad Institute, 2011).
Hit rate of the full screen: of about 1,200 compounds, about 360 (30%) were called active. How the calls were made is not given here. Only a sample is shown. Where a call stands in place of a potency, no number is given. Potency and affinity values are given separately.

assay: antibacterial activity by ATP level – BacTiter-Glo luminescence, cherry-picked samples, counter-screen, dose response (AID 504843); conditions: bacterial growth; series mostly up to 15 µM;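 further: growth measured after 8 h incubation at 30 °C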

SMILES	outcome
Nc1cc(S(=O)(=O)C(F)(F)F)ccc1C(=O)O	inactive
N#Cc1cccc(Nc2c3c(nc4ccccc24)CCCC3)c1	inactive
CC(=O)c1ccccc1OCC(O)CN1CCN(C(c2ccccc2)c2ccccc2)CC1 (stereo not given)	inactive
O=C1c2cccc3cccc(c23)C(=O)N1CC1CCN(CC(O)COc2ccc3ccccc3c2)CC1 (stereo not given)	inactive
Cc1cc(C)c(C#N)c(SCS(=O)c2ccc(C(C)(C)C)cc2)n1 (stereo not given)	inactive
C#CCNC(=O)C1=C[C@H](c2csc3ccccc23)[C@@H](CCCO)[C@H](OCC)O1	inactive
CN(C/C=C/c1ccccc1[N+](=O)[O-])Cc1ccccc1	inactive
O=S(=O)(c1cc(Cl)cc(Cl)c1O)N1CCC2(CC1)OCCO2	inactive
Cc1cccn2c(=O)c3cc(S(=O)(=O)c4ccccc4)c(=N)n(Cc4ccco4)c3nc12	inactive
O=C(O)[C@@H](c1ccccc1)N1Cc2ccccc2C1=O	inactive
CC1CC(=O)N(c2ccc(Br)cc2)C(=O)C1	inactive
COc1ccc(OCc2nnc(SCC(=O)N3C(C)CCCC3C)o2)cc1 (stereo not given)	inactive
CC(C)(C)c1cc(NS(=O)(=O)c2ccc3c(c2)OCCO3)on1	inactive
Cc1cc(NC(=O)c2ccc([N+](=O)[O-])cc2)n(C)n1	inactive
O=C(COc1ccc([N+](=O)[O-])cc1)Nc1cccc2nsnc12	inactive
COc1ccc2nc(SCC(=O)Nc3cc(OC)c(OC)cc3C(=O)O)c(C)cc2c1	inactive
O=C(Nc1ccc(S(=O)(=O)Nc2ncccn2)cc1)c1cncc(Br)c1	inactive
Cc1ccc(S(=O)(=O)CCNC(=O)Cc2ccc(Cl)cc2)cc1	inactive
O=C(COC(=O)C12CC3CC(CC(Br)(C3)C1)C2)Nc1cccnc1Cl	inactive
Cc1ccnc(SCCn2c(N3CC(C)CC(C)C3)nc3c2c(=O)n(C)c(=O)n3C)n1 (stereo not given)	inactive
Cc1cc(N2C(=O)c3ccc(C(=O)Nc4ccc(O)cc4C(=O)O)cc3C2=O)no1	inactive
O=C(N/N=C/C1=C(N2CCOCC2)C(=C\c2ccccc2)/CC1)Nc1ccccc1	inactive
COc1cccc(C2C(C(=O)OC(C)C)=C(C)Nc3ncnn32)c1 (stereo not given)	inactive
Cc1csc(NC(=O)c2c(-c3c(Cl)cccc3Cl)noc2C)n1	inactive

SMILES	outcome
COc1ccc(Nc2nc3ccccc3nc2-n2nc(C)cc2C)cc1	inactive
COc1cc(OC)c2c(C)cc(=O)oc2c1	inactive
COc1cccc(-n2c(SCc3ccccn3)nc3c(c2=O)SCC3)c1	inactive
COc1ccc(NC(=O)c2ccccc2[N+](=O)[O-])cc1OC	inactive
CCN(CC)CCCn1c(C)cc2c(c1=O)C(c1cccc(Cl)c1)C(C#N)=C(N)O2 (stereo not given)	inactive
Cc1ccnc(SCC(=O)c2cccs2)n1	inactive
O=C(CSc1ncccn1)N/N=C/c1cccs1	inactive
COc1ccccc1N1CCN(CC(=O)Nc2ccc3c(c2)OCCO3)CC1	inactive
COc1cc(NC2c3ccccc3C(=O)N2Cc2ccc3c(c2)OCO3)cc(OC)c1OC (stereo not given)	inactive
COc1cccc(C(=O)NCCS(=O)(=O)NCc2ccccn2)c1	inactive
COc1ccc(C(=O)NC(C(=O)NCc2ccccn2)C(C)C)cc1 (stereo not given)	inactive
Cc1nn2c(SCC(=O)c3cccs3)cc(C(C)(C)C)nc2c1-c1ccccc1	inactive
O=c1[nH]c(-c2ccccn2)nc2ccccc12	inactive
CC1=NCC(C)c2c1[nH]c1ccccc21 (stereo not given)	inactive
COC(=O)c1sccc1NC(=O)c1ccc2c(c1)OCO2	inactive
O=C(CNC(=O)c1ccccc1)NC1(C(=O)NC2CCCC2)CCCCC1	inactive
COc1ccc(Cl)cc1C(=O)NCCN(C)C	inactive
CCCCN1C(=O)C(CC(=O)NCC)SC1=Nc1ccccc1 (stereo not given)	inactive
C=C1CSc2nc(=O)c3c4c(sc3n21)CCCC4	inactive
COc1ccc(CCNC(=O)CN2CCOc3ccccc32)cc1OC	inactive
COC(c1ccccc1)c1nnc(CCC(=O)N(C)C(C2CC2)C2CC2)o1 (stereo not given)	inactive
O=C(Nc1ccccc1F)C1CCN(C(=O)Cc2ccccc2)CC1	inactive
O=C(CCNC(=O)C1CCN(S(=O)(=O)c2ccc(F)cc2)CC1)Nc1nccs1	inactive
CC(=O)Nc1ccc(NC(=O)CSc2ccccn2)cc1	inactive

SMILES	outcome
O=C(CCC(=O)Nc1ccccc1)N/N=C/c1ccncc1	inactive
C/C=C(/C)C(=O)Nc1cccc(C2=NOC3(C2)C[C@H](C(N)=O)N(C(=O)c2ccc(Cl)cc2)C3)c1 (stereo not given in full)	inactive
Cc1nc2ccc(NC(=O)C3CCN(S(=O)(=O)c4cccs4)CC3)cc2s1	inactive
Cc1ccc(S(=O)(=O)N2CCC(C(=O)Nc3nnc(C)s3)CC2)cc1	inactive
Cc1noc(C)c1COc1ccccc1C(=O)NC1CCC(C)CC1 (stereo not given)	inactive
N#Cc1cccc(C(=O)OCC(=O)NCc2ccco2)c1	inactive
CS(=O)(=O)N(CC(=O)NC1CCCC1)c1cccc(F)c1	inactive
Cc1cccc(N(CC(=O)NC(C)(C)C)C(=O)CCC(=O)Nc2nccs2)c1	inactive
O=c1cc(O)nc[nH]1	inactive
CCOc1cc(C(=O)N2CCCN(C)CC2)cc(OCC)c1OCC	inactive
O=C(Cn1cc2c(n1)CCCCC2)N1CCc2ccccc2C1	inactive
COc1ccc(CN(C(=O)/C=C/c2ccccc2Cl)C2CCS(=O)(=O)C2)cc1 (stereo not given)	inactive
Cn1c(-c2ccccc2)cnc1SCc1nc2ccccc2c(=O)[nH]1	inactive
CCOC(=O)c1c(NC(=O)CSc2n[nH]c(CNc3ccccc3)n2)sc(C)c1C	inactive
COc1ccc(NC(=O)c2ccc(Oc3ncccn3)cc2)cc1	inactive
Cc1nn2c(COc3ccc(NC(=O)c4ccccc4Cl)cc3)nnc2c2ccccc12	inactive
CCn1ccnc1CN(C)C(=O)c1cc(COc2ccc(Cl)cc2OC)on1	inactive
COc1ccc(NC(=O)Cn2ncc(Cl)c(Cl)c2=O)cc1S(=O)(=O)N1CCOCC1	inactive
CCN(CC(=O)NCc1ccc(F)cc1)CC(=O)Nc1ccc(S(=O)(=O)N2CCCC2)cc1	inactive
COc1ccccc1OCCNC(=O)Cc1ccc(S(=O)(=O)N2CCOCC2)s1	inactive
O=C(CSc1nc(O)c(Cc2ccccc2F)c(=O)[nH]1)N1CCCCCC1	inactive
COc1ccc(-c2csc(NC(=O)C3COc4ccccc4O3)n2)cc1OC (stereo not given)	inactive
